Reference: PubChem BioAssay (Tox21)
Records with an inconclusive call do not appear. A call without a number means that no potency is given here. The source made the active and inactive calls. Calls follow the shape of the dose curve; as a rule, active = well fitted cell-killing curve with a large enough effect in the repeat runs; inconclusive = weak or mixed curves; inactive = flat fitted curve, though single readings scatter.

assay: qHTS RealTime-Glo MT Cell Viability Assay in HepG2 cells - 32 hour (AID 1224877); conditions: RealTime-Glo luminescence; series mostly up to 76.8 µM; also: nearly all actives have a fitted effect of over 55% in size
Source text: U.S. Tox21 Program National Center for Advancing Translational Sciences [NCATS] NIH Chemical Genomics Center [NCGC] U.S. Environmental Protection Agency [EPA] National Institutes of Environmental Health Sciences [NIEHS] National Toxicology Program [NTP] U.S. Food and Drug Administration [FDA] Tox21 Assay Overview: Measure of cell viability is critical in the cell-base assay. Analysis of cell viability is necessary for the characterization of cell responses to cytotoxic drugs and environmental stress. A RealTime-Glo MT Cell Viability Assay to monitor cell viability in real time of continues cell culture during 40 hours of compound treatment was used to screen Tox21 10K library compounds in HepG2 cells. The RealTime-Glo MT Cell Viability Assay is a nonlytic, homogeneous, bioluminescent method to measure cell viability in real time using a simple, plate-based method. The assay involves adding NanoLuc luciferase and a cell-permeant prosubstrate to cells in culture. Viable cells reduce the proprietary prosubstrate to generate a substrate for NanoLuc luciferase. This substrate diffuses from cells into the surrounding culture medium, where it is rapidly used by the NanoLuc Enzyme to produce a luminescent signal. The signal correlates with the number of viable cells, making the assay well suited for cytotoxicity studies.
Tox21 Assay Protocol Summary: The mixture of HepG2 cell suspension and reagents were dispensed at 600cells/6 ul/well in 1536-well tissue culture treated black solid bottom plates using a Multidrop dispenser. After the assay plates were incubated at a 37 C/5% CO2 incubator for 5 hours, 23 nL of compounds dissolved in DMSO, positive and negative controls was transferred to the assay plate by a pintool work station. The plates were incubated at 37 C for 40 hours. The luminescence intensity were measured at 0h, 8h, 16h, 24h, 32h and 40h time points using ViewLux plate reader during compound treatment.
Potency is read from the fitted curve at half-maximal effect.

SMILES | Potency | activity change, negative = cytotoxic
CC(=O)[C@@]1(O)CC[C@H]2[C@@H]3C[C@H](C)C4=CC(=O)CC[C@]4(C)[C@H]3CC[C@@]21C | inactive | –
COc1ccc(OC)c(OC)c1 | inactive | –
C=Cc1c(C)c2cc3[nH]c(cc4nc(cc5nc(cc1[nH]2)C(C)=C5CCC(=O)O)C(CCC(=O)O)=C4C)c(C)c3C=C | inactive | –
Nc1nc(CC(=O)O)cs1 | inactive | –
O=S(=O)(O)c1ccc(O)c2ncccc12 | inactive | –
C[Si](C)O[Si](C)(C)O[Si](C)(C)O[Si](C)C | inactive | –
CCCCCCOC(=O)CCC | inactive | –
Oc1ccc2c(c1)OCO2 | inactive | –
COc1ccc([C@@H]2Sc3ccccc3N(CCN(C)C)C(=O)[C@@H]2OC(C)=O)cc1 | inactive | –
c1ccc(CNCc2ccccc2)cc1 | inactive | –
Cc1ccc(C(N)=O)cc1N | inactive | –
CC(C)CC=O | inactive | –
S=C(S)NCCNC(=S)S | inactive | –
COC(Cc1ccccc1)OC | inactive | –
CC(C)CCCC(C)CCO (stereo not given) | inactive | –
O=C=NC1CCC(CC2CCC(N=C=O)CC2)CC1 (stereo not given) | inactive | –
CC(C)(C)C(=O)OCOP(=O)(COCCn1cnc2c(N)ncnc21)OCOC(=O)C(C)(C)C | inactive | –
Cc1cc(C)c(S(=O)(=O)O)cc1N=Nc1cc(S(=O)(=O)O)c2ccccc2c1O | inactive | –
CCCCCCCCCC(=O)OCC | inactive | –
OC(CCN1CCCCC1)(c1ccccc1)C1CCCCC1 (stereo not given) | inactive | –

SMILES | Potency | activity change, negative = cytotoxic
CN(C)CC/C=C1\c2ccccc2COc2ccccc21 | inactive | –
C=CC(=O)OCC(C)OCC(C)OCC(C)OC(=O)C=C (stereo not given) | 54.9 µM (active) | –
CCN(CCO)CCCC(C)Nc1ccnc2cc(Cl)ccc12 (stereo not given) | – | 2.34% [at 6.97 µM] (inactive)
CC(=O)OC/C=C/c1ccccc1 | inactive | –
CNCC[C@@H](Oc1ccccc1C)c1ccccc1 | inactive | –
CCCCOc1cc(C(=O)OCCN(CC)CC)ccc1N | inactive | –
C=CC(=O)OCCOC(=O)CCC(=O)O | inactive | –
O=CNc1ccccc1 | inactive | –
Cc1nc2ccccc2n1Cc1ccc(Cl)cc1 | inactive | –
N=C(N=C(N)N)N1CCOCC1 | inactive | –
CC1=CC(=O)/C(=C(/C)O)C(=O)O1 | inactive | –
CCCCCCCCCC=O | inactive | –
Cc1ccc(C(C)c2ccc(C)c(C)c2)cc1C | inactive | –
C=CC[N+]1([C@H]2C[C@H]3[C@@H]4CC[C@H]5C[C@H](OC(C)=O)[C@@H](N6CCCCC6)C[C@]5(C)[C@H]4CC[C@]3(C)[C@H]2OC(=O)CC)CCCCC1 | inactive | –
COCCCCCCCCOCCC[Si](C)(O[Si](C)(C)C)O[Si](C)(C)C | inactive | –
CC(=O)/C(C)=C/C1C(C)=CCCC1(C)C (stereo not given) | inactive | –
CCOC(=O)CC(=O)c1cc(F)c(Cl)nc1Cl | inactive | –
CN1CCC(OC(c2ccccc2)c2ccccc2)CC1 | inactive | –
CN1CCC(=C2c3ccccc3C=Cc3ccccc32)CC1 | inactive | –
COC(=O)C(C)=O | inactive | –
